# Compounds without any hit were thinned out: in the full panel of roughly 79,000, 15% have a hit. A number with no mark means an inactive call. Calls of active or inactive are those of the source. Cut-off read from the data, not from the text of the source: active = growth inhibition above about 70%; inactive = the rest.
# Experiments:
# [1] = NCI Yeast Anticancer Drug Screen. Data for the rad50 strain (AID 155);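 note: 0% = growth of vehicle-only cultures of the same strain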; details: S. cerevisiae rad50 strain growth inhibition, stronger effect = higher value
# Outline: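 Vehicle-treated cultures provide the reference for the growth inhibition reported for compound-exposed, repair-deficient yeast.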
# [2] = NCI Yeast Anticancer Drug Screen. Data for the mec2-1 strain (AID 157); details: S. cerevisiae mec2-1 strain, stronger effect = higher value
# Outline: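 Test agents were screened against the mec2-1 yeast strain, with defined DNA repair or cell cycle alteration. Growth was scored as inhibition against vehicle-only controls.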
# [3] = NCI Yeast Anticancer Drug Screen. Data for the sgs1 mgt1 strain (AID 161);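 note: 0% = growth of cultures given vehicle only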; details: S. cerevisiae sgs1 mgt1 strain, stronger effect = higher value
# Outline: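 Genetically altered yeast, compound exposure, growth inhibition relative to vehicle.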
# [4] = NCI Yeast Anticancer Drug Screen. Data for the cln2 rad14 strain (AID 165);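 note: 0% = growth equal to vehicle treated cultures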; details: S. cerevisiae cln2 rad14 strain, stronger effect = higher value
# Outline: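 Growth of compound-exposed yeast (cln2 rad14 genotype) measured and expressed as inhibition relative to vehicle.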
# [5] = NCI Yeast Anticancer Drug Screen. Data for the bub3 strain (AID 167); details: S. cerevisiae bub3 mutant strain, stronger effect = higher value
# Outline: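 Mutant yeast screening strain plus compound; vehicle-treated cultures serve as the 0% inhibition reference.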
# [6] = NCI Yeast Anticancer Drug Screen. Data for the mlh1 rad18 strain (AID 175); details: S. cerevisiae mlh1 rad18 strain growth inhibition, stronger effect = higher value
# Outline: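 In this whole-cell yeast screen, a strain with altered DNA damage repair is challenged with compound, and its growth is measured against matched vehicle-treated controls.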
# [7] = at 5.0 µM (retest, dose inferred, filed as 0.5)
# [8] = at 50.0 µM (retest, dose inferred, filed as 5.0)
Compound,"growth inhibition [1, 7]","growth inhibition [1, 8]",growth inhibition ([1]; at 50.0 µM),"growth inhibition [2, 7]","growth inhibition [2, 8]",growth inhibition ([2]; at 50.0 µM),"growth inhibition [3, 7]","growth inhibition [3, 8]",growth inhibition ([3]; at 50.0 µM),"growth inhibition [4, 7]","growth inhibition [4, 8]",growth inhibition ([4]; at 50.0 µM),"growth inhibition [5, 7]","growth inhibition [5, 8]",growth inhibition ([5]; at 50.0 µM),"growth inhibition [6, 7]","growth inhibition [6, 8]",growth inhibition ([6]; at 50.0 µM)
NC(=O)c1ccc(N)nc1,5%,30%,20.9%,-28%,-14%,-14%,-13%,3%,19.4%,10%,15%,4.4%,-12%,12%,11.2%,-10%,8%,7.75%
CC1(O)CC([CH2][Hg][I])OC([CH2][Hg][I])C1 (stereo not drawn),99% (active),99% (active),96.3% (active),99% (active),99% (active),98.3% (active),100% (active),99% (active),96% (active),99% (active),98% (active),98% (active),99% (active),98% (active),98.6% (active),99% (active),99% (active),91.6% (active)
COc1cc(C(=O)CCN(CCCl)CCCl)cc(OC)c1OC,-1%,68%,95.5% (active),0%,67%,97.3% (active),13%,82% (active),97.2% (active),0%,55%,99.5% (active),-3%,82% (active),93.2% (active),13%,83% (active),97.1% (active)
CC(C)C1(NC(=O)C2C=C3c4cccc5[nH]cc(c45)CC3N(C)C2)OC2(O)C3CCCN3C(=O)C(Cc3ccccc3)N2C1=O (stereo not drawn),0%,94% (active),96.2% (active),-47%,92% (active),97.1% (active),-2%,89% (active),98.2% (active),-8%,95% (active),94.5% (active),-4%,95% (active),96.8% (active),-2%,97% (active),97% (active)
Fc1ccc(NP(=S)(Nc2ccc(F)cc2F)Nc2ccc(F)cc2F)c(F)c1,33%,99% (active),99.2% (active),42%,99% (active),99.3% (active),39%,99% (active),99% (active),56%,99% (active),98.7% (active),26%,99% (active),98.8% (active),30%,98% (active),99.2% (active)
COc1ccc(C2N(Cc3ccc(N(CCCl)CCCl)cc3C)CCCN2Cc2ccc(N(CCCl)CCCl)cc2C)cc1,10%,98% (active),97.1% (active),-32%,96% (active),99% (active),3%,99% (active),99% (active),2%,94% (active),75% (active),26%,96% (active),98.3% (active),18%,97% (active),98.5% (active)
CN(C)CCCNc1ccnc2c(COC(=O)N(CCCl)CCCl)ccc([N+](=O)[O-])c12,15%,33%,52.5%,23%,41%,53.7%,34%,75% (active),74.2% (active),22%,63%,43.6%,10%,42%,38.1%,22%,82% (active),84.7% (active)
CCC[CH2][Sn]([Cl])([Cl])[CH2]CCC,96% (active),98% (active),99.5% (active),98% (active),98% (active),99.3% (active),96% (active),96% (active),99.2% (active),98% (active),98% (active),98.7% (active),98% (active),98% (active),99.5% (active),98% (active),97% (active),98.8% (active)
COC([CH2][Hg][n]1cnc2c1c(=O)n(C)c(=O)n2C)CN1C(=O)c2ccccc2S1(=O)=O (stereo not drawn),9%,94% (active),96.8% (active),20%,84% (active),95.3% (active),-2%,89% (active),87.7% (active),-11%,69%,87.2% (active),-1%,89% (active),95.1% (active),-1%,95% (active),97% (active)
Cc1cc(C)[n+](CCOc2ccc(/C(=C(/Cl)c3ccccc3)c3ccccc3)cc2)c(C)c1,99% (active),99% (active),91.7% (active),83% (active),83% (active),91.9% (active),73% (active),73% (active),92.2% (active),97% (active),97% (active),91.7% (active),67%,67%,90% (active),82% (active),82% (active),89.8% (active)
CC(C)(C)OOC(=O)c1ccccc1,26%,99% (active),37.6%,11%,99% (active),18.4%,14%,93% (active),29%,14%,99% (active),0.5%,3%,99% (active),3.1%,26%,99% (active),75.3% (active)
c1ccc(C(C(=Nc2ccc(Cc3ccc(N=C(C(c4ccccc4)c4ccccc4)N4CC4)cc3)cc2)N2CC2)c2ccccc2)cc1,5%,86% (active),85.6% (active),42%,59%,92.5% (active),5%,70% (active),94.1% (active),8%,62%,77.2% (active),5%,87% (active),85.8% (active),11%,71% (active),91.7% (active)
COC1NC(=O)NC(=O)C1=[N+]=[N-] (stereo not drawn),-152%,-50%,31.6%,-44%,-39%,9.25%,-60%,-33%,1.3%,-54%,-55%,27.6%,-58%,-55%,-17.7%,-120%,-136%,21.9%
O=[N+]([O-])c1cc(S(=O)(=O)F)ccc1S,-76%,89% (active),91.2% (active),-32%,93% (active),77.5% (active),-34%,88% (active),88.9% (active),-40%,90% (active),86.7% (active),-59%,90% (active),91.8% (active),-103%,92% (active),95.8% (active)
O=C(Cl)c1ccccn1,6%,98% (active),99.5% (active),7%,99% (active),99.5% (active),7%,99% (active),77.8% (active),6%,99% (active),99.3% (active),4%,99% (active),99.3% (active),1%,99% (active),99.5% (active)
C/C(=N\O)C(CN(C)C)C(c1ccccc1)c1c(O)c2ccccc2oc1=O (stereo not drawn),25%,25%,76.5% (active),12%,12%,63.4%,15%,15%,82.2% (active),4%,4%,75.8% (active),12%,12%,74.7% (active),14%,14%,75.2% (active)

# From PubChem BioAssay (NCI)
